An excerpt weighted towards active compounds, which were near 3% of everything screened.
ClpP mod – qHTS Assay for Activators of ClpP | purified B. subtilis ClpP, FRET peptide cleavage, 20 min | Potency, µM (series often up to 57.5 µM), inactives show at the top dose activity change, negative = active | 340,000 compounds, 1.9% hits; active means well fitted falling curve with a large enough effect; inconclusive means small, poorly fitted or top-dose-only effect; inactive means no such curve, though single readings can be large or run the other way; further: potency means the concentration at half of the fitted maximal effect; the source files actives as falling curves though it sought activators and does not explain the sign; nearly all actives have a fitted effect of over 65% in size
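Buffer: 100 mM Tris/HCl pH8, 100 mM KCl, 0.05% low protease BSA, 2.5% glycerol, 0.01% Tween-20. ClpP 10 microg/mL final; 20 min RT; delta FRET normalized to ADEP and DMSO controls.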
BCR signal inh – chronic active BCR signaling inhibition. ABC-DLBCL IkBa-CBG/CBR reporter, luminescence ratio, 4 h. Potency, µM (highest dose often 46.1 µM), without a hit: at the highest dose activity change, negative = inhibition, usual class: inhibitors. 340,000 compounds, 0.05% hits; active means well fitted inhibition curve with a large enough effect in the signal ratio, with a control signal flat, not every such curve was filed as active; inconclusive means small, poorly fitted or top-dose-only effect, or effect the other way, or a change in a side signal; the % refers to the signal ratio;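 further: potency means the concentration at half of the fitted maximal effect; plate controls were basal doxycycline-induced cells for no effect and cells given 10 µM MG132 for full effect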
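TMD8 ABC-DLBCL cells carrying doxycycline-inducible green luciferase fused to IkappaBalpha plus unfused red luciferase were exposed to compounds (up to 46 uM) for 4 hrs at 37C. Activity came from the overlap-corrected green/red luminescence ratio.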
hERG WT inh – KCNH2 (human, wildtype) channel inhibition | U2OS, BacMam KCNH2, thallium flux FluxOr; stronger effect = lower value | activity change, % at 1.84 µM | 340,000 compounds, 0.37% hits | AID 720551;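 active means maximum activity change below -70%; inconclusive means maximum activity change between -70% and -50%; inactive means maximum activity change above -50%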; further: on the % scale 0 is the no-effect control and ±100 the full control effect
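U2OS cells transduced with wild-type KCNH2 virus are loaded with FluxOr dye for 45 min, and thallium flux is measured in kinetic reads before and after stimulation buffer. Rate constants are normalized to DMSO controls.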
LDHA inh – inhibitors of human lactate dehydrogenase A; P00338; purified LDHA, NADH/diaphorase-resazurin fluorescence; stronger effect = lower value; activity change, % (values are at about 110 or 230 µM); 480,000 compounds, 0.15% hits; in the data active means activity change below about -30%; inconclusive means mostly about -25% to -30%;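 further: plate controls were DMSO wells for no effect and wells without enzyme for full effect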
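Human LDH5 at 2 nM final in Tris HCl pH 7.4 with 0.06 mM NADH and 0.2 mM pyruvate, reacted 5 minutes at room temperature. Remaining NADH coupled via diaphorase/resazurin; resorufin fluorescence read at 0 and 20 minutes, normalized to enzyme-free and DMSO wells.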
KCNH2 3.1 inh – blocks the human KCNH2 3.1 channel isoform. U2OS KCNH2 3.1, thallium flux FluxOr; stronger effect = lower value. activity change, % (tested at about 1.8 µM). 340,000 compounds, 0.95% hits. AID 720553;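 active means maximum activity change below -70%; inconclusive means maximum activity change from -70% to -50%; inactive means maximum activity change above -50%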;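 further: thallium influx rate constant from kinetic fluorescence after stimulation buffer; on the % scale 0 is the no-effect control and ±100 the full control effect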
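Virally transduced U2OS (3.1 isoform, 4 h infection in dark at RT) → overnight 37 C → FluxOr + Red40 in HBSS/HEPES, 45 min → stimulation buffer, 2 min kinetic read → rate constant vs DMSO controls.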
ALOX12 inh – blocks human arachidonate 12S-lipoxygenase | AID 1671190 | purified 12hLO, xylenol orange hydroperoxide absorbance | 580,000 compounds, 1.1% hits | P18054 | Potency, µM (doses to about 108 µM), inactives show at the top dose activity change, negative = inhibition, usual class: inhibitors; active means well fitted inhibition curve with a large enough effect; inconclusive means small, poorly fitted or top-dose-only effect, or another doubt; inactive means no such curve, though single readings can be large or run the other way; further: potency means the concentration at half of the fitted maximal effect; on the % scale 0 is the no-effect control and ±100 the full control effect
Target sequence (P18054 whole entry, looked up): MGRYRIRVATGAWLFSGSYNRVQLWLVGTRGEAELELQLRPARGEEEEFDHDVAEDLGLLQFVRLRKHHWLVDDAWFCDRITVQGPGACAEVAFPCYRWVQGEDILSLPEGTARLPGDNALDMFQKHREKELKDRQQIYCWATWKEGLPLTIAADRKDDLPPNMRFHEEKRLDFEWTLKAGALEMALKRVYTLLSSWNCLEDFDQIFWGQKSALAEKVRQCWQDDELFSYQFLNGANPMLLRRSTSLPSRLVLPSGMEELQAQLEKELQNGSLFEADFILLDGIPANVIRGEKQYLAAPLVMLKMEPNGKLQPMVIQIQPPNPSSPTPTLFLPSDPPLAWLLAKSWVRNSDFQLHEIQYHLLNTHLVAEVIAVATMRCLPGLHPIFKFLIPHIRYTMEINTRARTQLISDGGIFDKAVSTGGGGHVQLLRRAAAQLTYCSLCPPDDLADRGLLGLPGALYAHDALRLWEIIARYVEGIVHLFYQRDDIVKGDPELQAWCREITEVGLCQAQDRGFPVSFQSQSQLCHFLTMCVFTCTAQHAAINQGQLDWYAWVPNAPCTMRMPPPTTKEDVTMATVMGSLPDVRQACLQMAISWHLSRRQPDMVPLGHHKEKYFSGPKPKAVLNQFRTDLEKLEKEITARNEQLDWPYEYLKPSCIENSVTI
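Purified human 12hLO (150 nM final) in 25 mM Hepes, 0.01% Triton X-100, pH 7.0 was preincubated 15 min at room temperature with compound. Then 40 uM arachidonic acid was added, 30 min. Hydroperoxide was read by Fe-XO absorbance ratio 573/405 nm.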
Starred values were filed as active, the others as inactive; [ ] = another dose, or the depositor's remark.

Screening O=C(COC(=O)c1ccccc1NCCO)Nc1ccc(S(=O)(=O)NC2=NCCCCC2)cc1 returned ClpP mod 14.1µM*, hERG WT inh -5.0, LDHA inh -13.6, KCNH2 3.1 inh 11.5 and ALOX12 inh inconclusive.
`CCP(=O)(c1ccccc1)C(C)(C)O` (centres undefined) gave ClpP mod 15.8µM*, BCR signal inh 3.7%, hERG WT inh -1.3, LDHA inh -1.4, KCNH2 3.1 inh 9.3 and ALOX12 inh 76.5%.
`Cn1ccnc1Sc1ccc(C(N)=O)cc1[N+](=O)[O-]` gave ClpP mod 31.6µM*, BCR signal inh 0.4%, hERG WT inh -27.0, LDHA inh -5.4, KCNH2 3.1 inh 1.5 and ALOX12 inh -6.8%.
COc1cc2sc3cc(NCCCN4CCOCC4)ccc3c(=O)c2cc1OC was read as ClpP mod 3.9%, BCR signal inh inconclusive, LDHA inh 0.4 and ALOX12 inh -0.6%.
Screening CC1(C)CC2(CC(c3ccccc3F)c3cc(Cl)c(O)cc3O2)NC(=S)N1 (centres undefined) returned BCR signal inh inconclusive, hERG WT inh 2.7, LDHA inh 6.0, KCNH2 3.1 inh 12.1 and ALOX12 inh 31.6µM*.
`Cc1ccc([C@H]2C(C(=O)O)=C[C@@H](CC3CCCC3)N2S(=O)(=O)c2ccc(C)cc2)cc1` gave ClpP mod -1.4%, BCR signal inh 1.5%, hERG WT inh 5.8, LDHA inh -1.1, KCNH2 3.1 inh 3.0 and ALOX12 inh 39.8µM*.
CCc1ccccc1OCCCOc1ccc(OC)cc1 was read as ClpP mod -1.5%, BCR signal inh inconclusive, hERG WT inh -1.4, LDHA inh 1.2, KCNH2 3.1 inh -99.2* and ALOX12 inh 21.5%.
`Cc1cccc(OCC(=O)N2CCC3(CC2)NC(=O)N(c2ccc(F)cc2)N3)c1` gave ALOX12 inh 4.47µM*.
For O=c1[nH]c2ccc(S(=O)(=O)N3CCN(S(=O)(=O)c4c(F)cccc4F)CC3)cc2[nH]c1=O the results were LDHA inh -18.1.
`CNC(=S)NNC(=O)Cc1ccc(OC)cc1` gave ClpP mod 28.2µM*, BCR signal inh 1.8%, hERG WT inh 17.4, LDHA inh -12.3, KCNH2 3.1 inh -5.1 and ALOX12 inh 121.7%.
`Cc1cc(C)c(C(=O)OCC(=O)NC(=O)c2ccccc2)c(C)c1` gave ClpP mod -2.6%, BCR signal inh -1.9%, hERG WT inh 5.1, LDHA inh -0.2, KCNH2 3.1 inh -15.0 and ALOX12 inh -2.1%.
[S-]C(=Nc1ccc(Cl)cc1)N[n+]1ccccc1 was read as ClpP mod 28.2µM*, BCR signal inh inconclusive, hERG WT inh 1.1, LDHA inh -8.1, KCNH2 3.1 inh 3.3 and ALOX12 inh inconclusive.
`Cc1ccc(S(=O)(=O)N(Cc2ccc(C#N)cc2)c2nc3nc(C)cc(C)n3n2)cc1` gave LDHA inh 6.3 and ALOX12 inh 2.7%.
Screening CCOc1ccc(C(C)NC(=S)NCc2ccc(Cl)cc2)cc1 (centres undefined) returned ClpP mod 1.3%, BCR signal inh -5.3%, hERG WT inh 12.1, LDHA inh 1.2, KCNH2 3.1 inh -7.5 and ALOX12 inh 39.8µM*.
Screening CCOc1cc(CNC(=O)Cn2c(-c3cccs3)cc3cc(F)ccc32)ccc1OC returned ClpP mod 25.1µM*, LDHA inh -11.7 and ALOX12 inh -1.1%.
Screening C/C(=N\NC(N)=S)C1C2C3CC4C5CC(C42)C1C53 (centres undefined) returned BCR signal inh -0.4%, hERG WT inh inactive, LDHA inh -2.0, KCNH2 3.1 inh 11.6 and ALOX12 inh 17.8µM*.
Screening CN1CCN(CC(=O)Nc2nnc(-c3cccs3)s2)CC1 returned ClpP mod 22.4µM*, BCR signal inh -4.7%, hERG WT inh -4.7, LDHA inh 0.6, KCNH2 3.1 inh 11.4 and ALOX12 inh -12.8%.
Cc1ccc(C)n1C1C(=O)N(C)c2ccccc21 (centres undefined) was read as ALOX12 inh -69.4%.
